Screening results deposited in PubChem by several laboratories.
Shown are actives, neighbours in structure and some others; about 1.9% of the full set was active somewhere.
S1P4 antagonist – antagonists of human S1P4 receptor; AID 1510; inhibition, % at 4.98 µM; 220,000 tested, 0.26% active; S1P4-expressing cells, antagonist mode, reporter read-out; O95977; in the data active means inhibition above about 29%;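 further: 0% = wells stimulated with agonist and 100% = vehicle wells without agonist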
EP2 mod – EP2 receptor (human) modulation | EP2-expressing cells, cAMP HTRF FRET, PGE2 co-stimulation | induction, % at 25 µM | 260,000 tested, 0.83% active | P43116;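 active means compounds whose cAMP rise, as percent of the full-agonist control response, exceeds 60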;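 further: rat C6 glioma line stably carrying human EP2 under a CMV promoter; the protocol text gives 20 µM as final concentration; 100% = response of wells given 1 µM PGE2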
Target sequence (P43116 whole entry, looked up): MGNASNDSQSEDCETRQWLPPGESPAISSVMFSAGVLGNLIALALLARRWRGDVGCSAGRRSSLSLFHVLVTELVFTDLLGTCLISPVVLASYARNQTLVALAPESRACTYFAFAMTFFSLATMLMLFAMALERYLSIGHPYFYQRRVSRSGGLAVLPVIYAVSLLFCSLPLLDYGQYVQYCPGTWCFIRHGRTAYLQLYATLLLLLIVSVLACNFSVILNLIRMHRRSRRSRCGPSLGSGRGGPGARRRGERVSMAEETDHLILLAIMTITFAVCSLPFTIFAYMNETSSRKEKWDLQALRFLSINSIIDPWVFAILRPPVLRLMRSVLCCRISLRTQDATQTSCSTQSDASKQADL
S1P3 antag – S1P3 (human) receptor antagonism; Q99500; CHO S1P3 NFAT-BLA reporter, FRET fluorescence, antagonist mode; inhibition, % at 4.98 µM; 170,000 tested, 0.27% active; AID 485;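 active means inhibition above the plate cutoff, the mean inhibition of test wells on that plate plus 3 SD, cut at about 28% in these data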;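 further: cells challenged with S1P at its EC80 of 0.8 µM; blue over green emission ratio from cleaved BLA substrate after 4 h stimulation; 0% = S1P-stimulated wells and 100% = unstimulated DMSO-only wells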
S1P4 ag – human S1P4 receptor agonism; O95977; AID 1509; S1P4-expressing cell line, agonist reporter assay; activation, % at 4.98 µM; 220,000 tested, 0.35% active; in the data active means activation above about 11%;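 further: 0% = DMSO vehicle and 100% = reference agonist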
PGE2 EP2 inh – inhibitors of human EP2 prostaglandin E2 receptor; C6 glioma cells expressing human EP2, cAMP TR-FRET; cells stimulated with saturating PGE2; P43116; inhibition, % at 25 µM; 260,000 tested, 0.52% active;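 active means percent inhibition above 40 after rounding to a whole number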;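 further: rat C6 glioma host cells with rolipram phosphodiesterase inhibitor present; the protocol text gives 20 µM as final concentration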
* = called active by the depositor; . = no result given; ! = a repeat was not active.

SMILES	S1P4 antagonist	EP2 mod	S1P3 antag	S1P4 ag	PGE2 EP2 inh
O=C1C=C(NCCc2cc(Br)c(O)c(Br)c2)C(=O)c2ncccc21	.	-49	.	.	104*
O=C(Nc1sc2c(c1C(=O)NC1CCS(=O)(=O)C1)CCCC2)c1ccccc1 (centres undefined)	.	10	.	.	13
CC1CCN(CC[S-])CC1.O.O.[Cl][Pt]	.	-45	.	.	97*
CCOc1ccccc1NC(=O)CN1CCC2(CC1)Nc1ccccc1-n1cccc12	.	33	.	.	.
Cc1ccc(S(=O)(=O)N2CC(=NO)C2)cc1	4	24	66*	1	2
Nn1cc(-c2ccccc2)nc1SCC(=O)NCCc1ccccc1	22	-56	0	-2	19
CCOc1ccc(NC(=S)Nc2ccc3nsnc3c2)cc1	0	-119	-9	1	44*
CCN1CCN(c2cc(C)c3cc(NC(=O)c4cccc(OC)c4)ccc3n2)CC1	9	-28	-3	3	3
COc1cc(OC)cc(-c2nnc(SCC(=O)N3c4ccccc4Sc4ccccc43)o2)c1	-15	61*	9	2	13
CN1CCN(c2ccc(NC(=O)c3sc4ccccc4c3Cl)cc2)CC1	-1	-33	-19	1	6
COc1ccc2c(c1)CCc1c(-c3noc4c3CCc3cc(OC)ccc3-4)noc1-2	.	-6	.	.	45*
CCc1nnc(NS(=O)(=O)c2ccc(NC(=S)NC(=O)/C=C/c3ccc(F)cc3)cc2)s1	6	-11	-20	0	133*
O=c1n(Cc2ccccc2)c2cc(Cl)cnc2n1Cc1ccccc1	-31	62*	-2	3	19
O=C(Cc1ccccc1)Nc1nc2ccc(F)cc2s1	.	-26	.	.	3
CCOC(=O)c1c(C)[nH]c(C2=NNC(=Nc3ccc(OCC)cc3)SC2)c1C	-12	-79	-5	-1	1
O=C(NCCN1CCC(O)(c2ccc(F)cc2)CC1)c1cc(F)cc(F)c1	.	-25	.	.	5
CCn1c(=O)c2c(nc(SCC(=O)c3cccc(OC)c3)n2C)n(C)c1=O	.	-47	.	.	2
CCNc1nc2c(c(=O)n(C)c(=O)n2C)n1Cc1ccc(Cl)cc1	.	.	4	.	.
CCCNC(=O)c1nnsc1S(=O)c1ccc(Cl)cc1 (centres undefined)	77*	-74	-4	-1	69*
CCOC(=O)c1cc(-c2cccs2)no1	.	2	.	.	9
Oc1ccc(Cc2nccc3cc(O)c(O)cc23)cc1O	.	-8	.	.	53*
COc1ccc(NC(=O)CSc2nnc3c(n2)[nH]c2ccc(F)cc23)c(OC)c1	.	-71	.	.	15
CCn1c(CNc2nc(-c3ccccc3)cs2)nnc1SCC(=O)NC1CCCCC1	.	18	.	.	12
CCNC(=O)C1CCN(S(=O)(=O)c2ccc(OC)cc2)CC1	.	-12	.	.	18
CCOC(=O)C(=CNc1cc(C)ccc1-n1cccc1)C(=O)OCC	-13	65*	-10	-1	4
SMILES	S1P4 antagonist	EP2 mod	S1P3 antag	S1P4 ag	PGE2 EP2 inh
CCOC(=O)c1c(-c2ccc(OCC)cc2)csc1NC(C)=O	.	64*	.	.	8
O=C(CCCn1c(=S)[nH]c2ccccc2c1=O)NC1CCCC1	18	-19	60*	1	4
CCC1(C)Cc2ccccc2-c2nc3n(c(=O)c21)CCCCC3 (centres undefined)	-12	57	.	0	9
O=C1C(=Cc2cccnc2)C(=O)c2ccccc21	.	-117	.	.	42*
CC(C)(C)OC(=O)N1CC=C2C(C#N)=C(N)C(C#N)(C#N)C(c3ccc4c(c3)OCO4)C2C1 (centres undefined)	.	15	.	.	40*
CCN1/C(=C\c2ccc3cccc(C)c3[n+]2C)C=Cc2cc(C)ccc21	.	-44	.	.	12
[N-]=[N+]=CC(=O)C(c1ccccc1)(c1ccccc1)c1ccccc1	1	76*	10	0	8
CCOP(=O)(c1ccccc1)c1nc(-c2ccccc2C)oc1NCc1ccccc1 (centres undefined)	-14	47	1	0	6
CC(C)COC(=O)CCNc1n[nH]c(=O)[nH]c1=O	-6	17	.	2	10
CCCc1cc(=O)[nH]c(SCCOc2ccc(Cl)cc2)n1	-7	64*	16	1	7
COc1ccc2[nH]c(C(=O)O)c(NS(=O)(=O)c3ccc(Cl)s3)c2c1	-2	20	-11	-1	1
O=C1NC2(CCN(C(=O)C(F)(F)F)CC2)Oc2ccccc21	.	1	.	.	.
CC(C)[C@H](Cn1nc(-c2cccs2)ccc1=O)NC(=O)Cc1n[nH]c(=O)c2ccccc12	.	9	.	.	5
COc1ccccc1NC(=O)CSc1nnc(-c2ccncc2)n1-c1ccc(C)c(C)c1	.	1	.	.	30
O=C(/C=C/c1ccncc1)c1ccc(NC(=O)c2ccccc2F)cc1	37*	-53	1	2	27
Cc1cc(C)c(C(N)=O)c(Nc2cccc(Cl)c2C)n1	-21	-9	55*	-3	9
COCCNC(=O)C(OC(=O)c1cc2sccc2n1C)c1ccncc1 (centres undefined)	.	-27	.	.	5
Cc1ccc2nc(-c3ccccc3)c(-c3ccccc3)nc2c1	8	61*	4	-1	8
CCCCCCCCNC(C)C(O)c1ccc(SC(C)C)cc1 (centres undefined)	-12	-23	1	0	115*!
COCCN[C@@H]1CCN(Cc2ccccc2F)C[C@H]1O	.	3	.	.	8
Cc1ccc(-n2nnnc2-c2ccccc2)cc1	-7	7	-10	0	4
Cc1nc2ccc(C(=O)N3CCCC(c4ncncc4S(C)(=O)=O)C3)cc2nc1C (centres undefined)	.	2	.	.	.
O=C(c1nc2ccccc2s1)C1CCN(C(=O)C2(c3ccccc3)CC2)CC1	.	-38	.	.	.
COC(=O)c1ccc(Cl)c(NC(=O)c2ccco2)c1	.	-7	.	.	14
CC1CC2(CCCCC2)Nc2c1ccc1ccccc21 (centres undefined)	3	63*	.	2	16
SMILES	S1P4 antagonist	EP2 mod	S1P3 antag	S1P4 ag	PGE2 EP2 inh
CCOc1ccccc1NC(=O)CSc1nc(Cc2ccccc2)nc2ccccc12	.	79*	.	.	10
CN(CCc1ccccn1)c1ccc2c(c1)Cc1ccccc1-2	.	-57	.	.	52*
O=C(CSc1nnnn1C1CC2CCC1C2)Nc1ccnc2ccccc12 (centres undefined)	-22	-30	64*	0	.
Cc1ccc2c(c1)-c1c(ssc1=S)C(C)(C)N2	.	57	.	.	14
N#CCn1cc(/C=C2\C(=O)NC(=O)N(c3ccc(Cl)cc3)C2=O)c2ccccc21	.	-107	.	.	84*
COc1cc2nncc(SCc3ccc(Cl)c(Cl)c3)c2cc1OC	.	5	.	.	54*
CCCC(=O)Nc1ncnc2c1ncn2[C@@H]1O[C@@H]2COP(=O)(O)O[C@H]2[C@H]1OC(=O)CCC	5	109*	-14	0	2
CCCOc1ccccc1C1NC(=O)NC(C)=C1C(=O)OCc1ccccc1 (centres undefined)	8	64*	.	-2	12
OCc1cccnc1	.	.	.	.	12
CN(C)CCCN=c1c2ccccc2n(C)c2[nH]c(=O)n(C)c(=O)c12	.	19	.	.	46*
